The record followed here is PubChem BioAssay (NCI).

The structures appear in SMILES notation. Compounds without any hit were thinned out: in the full panel of roughly 83,000, 20% have a hit.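 Single-concentration screen, 48 h exposure, 96-well plates. Endpoint: percent growth. Below 10 = active.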 Unmarked numbers belong to inactive results. Calls of active or inactive are those of the source.

Experiment in all cases: NCI-60 one-dose screen, 48 h (100 = growth as untreated, 0 = no growth, -100 = all killed)
Conditions in all cases: 10 µM unless noted

Test [1] deals with T-47D breast.
The subject of test [2] is BT-549 breast.
Test [3] concerns MDA-MB-435 melanoma.
In test [4] the test system is SW-620 colon.
The subject of test [5] is MCF7 breast.
The subject of test [6] is HCT-116 colon.
For test [7], the system named is HCC-2998 colon.
In test [8] the test system is KM12 colon.

Consider `NC1=C(C/C(N)=N\O)C(c2ccccc2Cl)c2c(ccc3ccccc23)O1` (centres undefined), for which the growth in test [1] is 84.8%; in test [2], 89.3%; in test [3], 3.52% (active); in test [4], 63.1%; in test [5], 68.5%; in test [6], 83.8%. Further, the figures for the growth in test [7] and in test [8] were 97.1% and 67.5%, respectively.
Consider `COc1ccc(-c2nc3ncccn3c2-c2nc3ccc(Br)cc3[nH]2)cc1`, for which the growth in test [1] was 77.8%; in test [2] it was 90.4%; in test [3], 68.1%; in test [4], 93.9%; in test [5], 96.7%; in test [6], 83%. Further, the growth in test [8] is 84.5%.
For `O=C1c2cc3c(cc2-c2c1c1ccc(Cl)cc1c(=O)n2C[C@H](O)[C@@H](O)[C@H](O)CO)OCO3`, the growth in test [1] is -8.86% (active); in test [2] it was -1.82% (active); in test [3] it was -39.2% (active); in test [4], 2.65% (active); in test [5], 1.66% (active); in test [6] it was 11.1%. The values for the growth in test [7] and in test [8] were 16.3% and 7.14% (active), respectively.
Regarding `COc1cc(-c2cc(-c3nc4ccccc4[nH]3)[nH]n2)cc(OC)c1OC`, the growth in test [1] was 6.65% (active); in test [2], 36.4%; in test [3] it was 19.2%; in test [4], 59.4%; in test [5], 44.2%; in test [6], 38.7%. Moreover, the growth in test [8] is 27%.
As to `Oc1ccc(Nc2ccccc2)cc1`, the growth is 91.7% in test [1]; 74% in test [2]; 75.8% in test [3]; 88.7% in test [4]; 89.2% in test [5]; 99.2% in test [6]. Moreover, the growth in test [7] was 107%; in test [8], 79.1%.
On to `C=COCCCCCCCCCCCCCCCCCC`, for which the growth in test [1] was 114%; in test [2] it was 103%; in test [3], 114%; in test [4], 104%; in test [5], 104%; in test [6], 103%. Moreover, the results for the growth in test [7] and in test [8] were 99.3% and 92.8%, respectively.
In the case of `c1cnc2[nH]cc(-c3csc(-c4cn(CCCN5CCCCC5)c5ccccc45)n3)c2c1`, the growth is 63.1% in test [1]; 90.9% in test [2]; 1.72% (active) in test [3]; -47.4% (active) in test [4]; 22.2% in test [5]; 60.6% in test [6]. Also, the growth in test [7] was 87.6%; in test [8], 63.3%.
With `Cc1cc2nc3c4cc([N+](=O)[O-])cc([N+](=O)[O-])c4n(CCN(C)C)c3nc2cc1C`, the growth is 73.6% in test [1]; 90.7% in test [2]; 92.1% in test [3]; 45.6% in test [4]; 63.2% in test [5]; 45.3% in test [6]. The growth in test [7] was 88.2%; in test [8], 77.1%.
As for `O=C(Nc1ccc(/C=C2\SC(=O)N(Cc3ccc(OC(F)(F)F)cc3)C2=O)cc1)c1ccc(Cl)c([N+](=O)[O-])c1`, the growth in test [1] was 4.78% (active); in test [2], 75.3%; in test [3], 99.6%; in test [4] it was 2.11% (active); in test [5], 1.61% (active); in test [6] it was 67.5%. In addition, the values for the growth in test [7] and in test [8] were 96.7% and 53.1%, respectively.
With `C=C1CC[C@@H](C(=O)OC)Cc2nc(C)ccc21`, the growth in test [1] is 99%; in test [2] it was 122%; in test [3] it was 103%; in test [4], 102%; in test [5] it was 98%; in test [6] it was 110%. Also, the growth in test [7] is 101%; in test [8] it was 108%.
Turning to `Clc1ccc2[nH]cc(-c3nc(-c4c[nH]c5ncccc45)cs3)c2c1`, the growth in test [1] is 47.8%; in test [2], 59.3%; in test [3] it was 49.4%; in test [4], 18.1%; in test [5], 35%; in test [6] it was 23.7%. For the same molecule, the growth in test [8] is 23.3%.
In the case of `c1ccc(CN2C(c3ccccc3)=Nc3ccccc3C2c2c[nH]c3ccccc23)cc1` (centres undefined), the growth was 27.8% in test [1]; 96.3% in test [2]; 39.2% in test [3]; 27.1% in test [4]; 23.5% in test [5]; 14.3% in test [6]. The growth in test [7] was 41.8%; in test [8], 56.8%.
As for `COc1ccc(OCC(CO)N2CCN(c3ccccc3)CC2)cc1` (centres undefined), the growth in test [1] is 101%; in test [2], 97.5%; in test [3] it was 108%; in test [4] it was 110%; in test [5] it was 83.4%; in test [6], 95.7%. Further, the growth in test [7] was 99.7%; in test [8] it was 105%.
On to `COc1cc(/C=N/Nc2ncnc3c2c(C)nn3-c2ccc(F)cc2)ccc1O`, for which the growth in test [1] is 79.8%; in test [2], 90.4%; in test [3] it was 95.4%; in test [4] it was 131%; in test [5], 85.3%; in test [6] it was 105%. Also, the growth in test [7] was 99.7%; in test [8] it was 71.9%.
